From PMC4336329 (PLoS ONE, 2015)
The campaign covered roughly 310,000 compounds. About 2,200 (0.71%) showed an effect of 50% or more. The effect is printed as a negative number. What follows is part of a selection rich in strong results, with near analogues and random picks from the rest.

Biological target: human ether-à-go-go-related gene (hERG) potassium channel (human, UniProt Q12809)
Assay: primary screen, population patch clamp on CHO cells stably expressing hERG; higher = less effect of the substance

Chain of human ether-à-go-go-related gene (hERG) potassium channel (Q12809 whole entry, looked up): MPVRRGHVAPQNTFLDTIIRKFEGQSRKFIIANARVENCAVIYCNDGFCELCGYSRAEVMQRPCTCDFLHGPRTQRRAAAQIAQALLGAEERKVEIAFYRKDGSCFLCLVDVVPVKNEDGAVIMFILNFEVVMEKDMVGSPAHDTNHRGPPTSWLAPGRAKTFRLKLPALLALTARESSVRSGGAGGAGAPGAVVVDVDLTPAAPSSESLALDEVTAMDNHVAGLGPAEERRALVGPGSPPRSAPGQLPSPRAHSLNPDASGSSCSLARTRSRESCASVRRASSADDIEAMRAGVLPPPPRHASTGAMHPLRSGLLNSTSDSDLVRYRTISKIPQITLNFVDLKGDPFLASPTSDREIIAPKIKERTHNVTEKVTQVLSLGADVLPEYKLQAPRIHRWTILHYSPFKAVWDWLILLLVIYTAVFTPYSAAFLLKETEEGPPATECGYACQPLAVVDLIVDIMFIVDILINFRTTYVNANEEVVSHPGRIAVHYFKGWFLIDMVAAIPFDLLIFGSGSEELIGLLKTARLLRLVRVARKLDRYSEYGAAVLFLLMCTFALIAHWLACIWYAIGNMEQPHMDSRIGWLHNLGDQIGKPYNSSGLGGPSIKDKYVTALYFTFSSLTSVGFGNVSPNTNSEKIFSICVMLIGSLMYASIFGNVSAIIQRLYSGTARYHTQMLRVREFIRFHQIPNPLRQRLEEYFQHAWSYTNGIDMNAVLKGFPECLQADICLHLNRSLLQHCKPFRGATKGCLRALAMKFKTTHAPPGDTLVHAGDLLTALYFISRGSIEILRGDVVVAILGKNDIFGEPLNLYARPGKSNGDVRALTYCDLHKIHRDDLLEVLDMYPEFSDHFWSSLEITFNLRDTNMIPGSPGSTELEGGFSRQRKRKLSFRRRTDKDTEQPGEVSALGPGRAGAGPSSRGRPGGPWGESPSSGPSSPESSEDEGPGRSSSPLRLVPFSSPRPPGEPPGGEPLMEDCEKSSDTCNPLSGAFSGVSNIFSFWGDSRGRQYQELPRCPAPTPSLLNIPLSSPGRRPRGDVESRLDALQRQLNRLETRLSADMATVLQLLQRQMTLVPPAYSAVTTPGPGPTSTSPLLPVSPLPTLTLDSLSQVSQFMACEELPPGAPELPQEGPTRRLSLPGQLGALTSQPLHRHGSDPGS

SMILES | hERG current change (%, negative = inhibition) at 1uM [%]
CCN(CC)CCNC(=O)c1ccc(NC(=O)c2ccc(Cl)c(S(=O)(=O)N3CCCCCC3)c2)cc1.Cl | 1.9
Cc1ccc(C(=O)c2cc(Br)ccc2N)cc1 | 12.5
COc1ccc2c(c1)C=C(C(=O)OCc1cccnc1)CO2 | 10.4
CN1C(CC(O)c2ccccc2)CCCC1CC(O)c1ccccc1.Cl (stereo not shown) | -46.3
C#CCOCCOCCOCCNc1nc(N2CCN(C(=O)[C@H](Cc3ccc(O)cc3)n3cc([C@@H](N)C(C)CC)nn3)CC2)nc(N2CCN(C(=O)[C@H](CCCCN)n3cc([C@@H](N)CO)nn3)CC2)n1.Cl (stereo partly shown) | 12.4
Cc1ccc(CN2C3=NCCCN3c3ccccc32)cc1.Cl | -29.6
CCN(CC)c1ccc(/C=N/NC(=O)CNC(=O)c2ccccn2)cc1 | -7.85
Cc1cccn2c(=O)c3cc(C(=O)NCCN4CCOCC4)c(=N)n(Cc4cccnc4)c3nc12 | 9.95
N#CCCn1cc(C(=O)Nc2ccc([N+](=O)[O-])cc2)c(-c2ccccc2)n1 | -67.8
O=C(c1cc2ccccc2oc1=O)N1CCN(CCc2ccccc2)CC1 | -60.4
c1cc2c(cc1C1CCCCC1)c1c3n2CCN=C3CCC1 | 11.4
CC(C)OC(=O)CSc1nc2c(cc1C#N)CCCCC2 | 10.2
COc1ccc(CCC(=O)N2CCN(c3ccccc3)CC2)cc1OC | 13.5
CN(C)CC(C)(C)CNC(C(=O)Nc1ccc(Cl)cc1C(F)(F)F)c1ccccc1 (stereo not shown) | -72.3
CCCSc1nc2c(c(=O)[nH]c(=O)n2C)n1Cc1ccccc1 | 2.13
Cc1nnsc1C(=O)NNC(=O)c1cccc2ccccc12 | 9.5
Cc1ccc(NS(=O)(=O)c2ccc3c(c2)N(C)CCO3)cc1 | -79.6
CC1(c2ccc(OC(F)F)cc2)NC(=O)N(CC(=O)Nc2ccc(F)cc2)C1=O (stereo not shown) | -15.6
CC[n+]1c(/C=C/Nc2ccccc2)sc2ccccc21.[I-] | -62.8
COc1cc(C(=O)N(C)CC2CCN(CCc3cccc(C(F)(F)F)c3)CC2)ccc1C | -63.8
Cc1cc(=O)n2nc(N3CCC(C(=O)NCC(C)c4ccccc4)CC3)sc2n1 (stereo not shown) | 11.7
CC(C)(C)Sc1ccc([N+](=O)[O-])cc1C(=O)Nc1ccncc1 | 0.86
O=C(/C=C/c1cn(-c2ccccc2)nc1-c1cccc(Cl)c1)N1CCN(c2ccccn2)CC1 | 11
Cc1cc(N2CCC(C)CC2)nc(-n2nc(C)cc2C)n1 | -9.09
CN(C)C(=S)NC(=NCc1ccc([N+](=O)[O-])cc1)c1ccccc1 | -60.3
CNc1nc(CC(C)=O)ns1 | 6.99

SMILES | hERG current change (%, negative = inhibition) at 1uM [%]
Cc1ccc(Nc2nc(N)c([N+](=O)[O-])c(NCc3ccccc3)n2)cc1 | 8.5
COc1ccc(CNc2nc3ccccc3n2CCN2CCOCC2)cc1 | -46.5
Cc1oc(-c2ccc(Cl)cc2)nc1CN1CCCC(C(=O)NC2CC2)C1 (stereo not shown) | -18.2
COc1ccc(C2=NOC(C(=O)N3CCN(C(=O)c4ccco4)CC3)C2)cc1OC (stereo not shown) | 15.8
COc1ccccc1N1CCN(CCCCNC(=O)c2ccc3ccccc3c2)CC1.Cl | -75.8
CCCSc1nnc2n(N)c(=O)c3ccccc3n12 | 11.3
COc1ccc(NC(=O)C(=O)NCCN2CCN(C(=O)c3ccc(C)cc3)CC2)cc1 | -28.6
CNc1c([N+](=O)[O-])cnn1-c1ccccc1Cl | -13.4
O=C(c1ccc2nsnc2c1)N1CCN(c2ccc([N+](=O)[O-])cc2)CC1 | -57.4
COc1ccc(CNC(=O)CSc2n[nH]c(N)n2)cc1OC | -73.4
O=C(c1ccc(C(F)(F)F)cc1)C1CCCN(Cc2ccncc2)C1 (stereo not shown) | -7.99
O=C(O)c1ccc(S(=O)(=O)N2CCC3(CC2)CC(=O)c2ccccc2O3)cc1 | 10.5
Cc1ccc(OCC(=O)NNC(=O)CSc2nnc(-c3ccc(C)cc3)n2C)cc1 | 7.24
CC(=O)Nc1ccc(SC[C@H](CC(C)C)N2CCN(CCc3ccccc3)CCC2=O)cc1 | -26.2
COc1cc2c(cc1OC)CN(CCC(C)c1ccc(Cl)cc1)CC2.O=C(O)/C=C\C(=O)O (stereo not shown) | -50.5
Cl.OC(COCC1COc2ccccc2O1)CN1CCN(c2ccccc2F)CC1 (stereo not shown) | -19.9
O=C(O)CCSc1nc2ccccc2n1Cc1ccccc1 | 13.1
O=C(COc1ccc(Br)cc1Cl)NC1CCN(Cc2ccccc2)CC1 | -16.4
O=C1C2CCCN2C(=O)N1CCCCN1CCN(c2ccc(F)cc2)CC1 (stereo not shown) | -10
COc1cc(F)cc(-c2ccc3c(c2)c(-c2cccs2)c(-c2cc(OC)cc(OC)c2)n3C)c1 | 12.5
CC(C)OC(=O)Cc1ccccc1 | 10.3
C=CCNC(=O)CSc1ccc(Cl)cc1 | 13.7
O=C(O)C(=O)O.c1ccc(-c2ccccc2OCCOCCN2CCCCC2)cc1 | -18.9
COc1ccc(NC(=O)CSc2nc3ccccc3c(=O)n2CCCO)cn1 | -26.1
CCN1CCN(CCCNC(=O)CCC(=O)N2CC(C)Oc3ccc(C)cc32)CC1 (stereo not shown) | 6.55
CCOC(=O)N1CCN(C(=O)/C(=C/c2cccc3ccccc23)NC(=O)c2ccc(OC)cc2)CC1 | -10.5
